Each structure is given as a SMILES string.

The term inhibition denotes the drop in the measured response relative to a control, in per cent.

Solute carrier family 2, facilitated glucose transporter member 1 (Homo sapiens), sequence (P11166 whole entry): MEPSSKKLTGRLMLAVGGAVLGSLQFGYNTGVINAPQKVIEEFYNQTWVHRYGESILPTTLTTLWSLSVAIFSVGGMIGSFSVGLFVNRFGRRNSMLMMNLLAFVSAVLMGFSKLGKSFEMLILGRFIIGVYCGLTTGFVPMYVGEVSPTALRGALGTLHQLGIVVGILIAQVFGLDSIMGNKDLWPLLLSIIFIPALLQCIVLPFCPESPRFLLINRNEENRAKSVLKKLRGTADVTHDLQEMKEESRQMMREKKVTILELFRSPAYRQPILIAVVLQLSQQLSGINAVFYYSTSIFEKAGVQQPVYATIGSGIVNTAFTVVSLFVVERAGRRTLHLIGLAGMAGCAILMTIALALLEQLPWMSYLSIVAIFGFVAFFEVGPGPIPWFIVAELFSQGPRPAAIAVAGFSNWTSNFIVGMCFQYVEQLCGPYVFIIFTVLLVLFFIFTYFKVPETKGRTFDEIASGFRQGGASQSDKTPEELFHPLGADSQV

One experiment has as its target Solute carrier family 2, facilitated glucose transporter member 1 (Homo sapiens) (UniProt P11166). Put plainly: ST_JUDE_LEISH: Cytotoxicity at 2uM final concentration against transgenic Leishmania Mexicana promastigotes LmGLUT1 that are glucose transport deficient and complemented with the human glucose transporter GLUT1. Activity is measured by DNA content using SYBR green in vitro. Format: functional.
In the case of `CCCCCCCN1CC[C@@H](CCCc2ccnc3ccc(OCC4CCCNC4)cc23)[C@@H](CC)C1` (stereo not given in full), the inhibition worked out at 4.6%.
With `CC(C)N1CCN(c2ccc(OCCCN3CCN(c4cccc(Cl)c4Cl)CC3)c(C(F)(F)F)c2)CC1`, the inhibition was 2.24%.
Consider `O=C(CCc1ccccc1)N[C@H](Cc1c[nH]c2ccccc12)C(=O)N1CCC(NCc2ccc3c(c2)Cc2ccccc2-3)CC1`, for which the inhibition was 7.69%.
Take `COc1cc2c(cc1C(F)(F)F)N(C(=O)Nc1ccc(Br)cn1)CC2`: the inhibition is -0.2%.
Still for that read-out and setting: then `CCOC(=O)c1cc(C(=O)NCCCCN2CCC(c3cn(C)c4ccccc34)CC2)ccc1-c1ccc(C(F)(F)F)cc1`, with 2.37%.
The same measure, in the same setting: then `CCn1c(SC)nnc1C1CCCN(CC(=O)Nc2nc3ccc(OC)cc3s2)C1` (stereo not given), with 4.48%; and `CCC(=C(CC)c1ccc(O)c(CNC2CCCCC2)c1)c1ccc(O)c(CNC2CCCCC2)c1`, with 23.6%.
`O=c1cc(NCCCNCc2cc(Br)cs2)[nH]c2ccccc12`: the inhibition was 3.94%.
Turning to `O=C(N[C@H]1CCN(Cc2ccc(OC3CCN(Cc4ccccc4)CC3)c(Br)c2)C1)c1ccc(Cl)c(Cl)c1`, the inhibition is -0.92%.
On to `CC1CC(C)CN(CCCNc2ccc(C(=O)Nc3ccc(C(F)(F)F)cc3)cc2[N+](=O)[O-])C1` (stereo not given), for which the inhibition came to 3.92%.
Same read-out and setting: then `CC(C)(C)c1cc([N+](=O)[O-])cc(C(=O)Nc2ccccc2C(F)(F)F)c1O`, with 0.47%; and `CCN1CCN(CCCCNc2c3ccccc3nc3ccccc23)CC1`, with 20.5%.
Same read-out and setting: then `O=C(NCC1CC1)C1CCN(C(c2ccccc2)c2cc(F)cc(F)c2)CC1` (stereo not given), with 3.61%; and `O=C(Nc1ccc(-c2ccccc2)cc1)Nc1cccc(OCCN2CCCC2)c1`, with 7.09%; and `CCC(C(C)C)n1ccc2c3c(N)nc(N)nc3ccc21` (stereo not given), with 81.6%.
As for `CN(C)CCOc1cc(NC(=O)Nc2cccc([N+](=O)[O-])c2)ccc1I`, the inhibition was found to be 13%.
As to `COc1ccc(C2C(C(=O)OC3CCCC3)=C(C)NC3=C2C(=O)CCC3)cc1Br` (stereo not given), the inhibition was found to be 1.02%.
The same measure, in the same setting: as for `NC1CCN(Cc2cccc(-c3ccc(-c4nc5ccccc5[nH]4)s3)c2)C1` (stereo not given), the figure is 3.94%; as for `Cc1ccc(-c2nc3cc(C(=O)NC4CCN(Cc5ccccc5)CC4)ccc3[nH]2)cc1`, 6.09%.
On the same count and under the same terms, as for `O=C(COC(=O)c1cccc(S(=O)(=O)N2CCc3ccccc32)c1)NNC(=O)c1cccs1`, the figure is 4.4%; as for `COc1ccc(-c2ccc3c(-c4ccc(F)cc4)cnc(N)c3c2)cn1`, -1.25%.
Regarding `COc1cc(F)c2nccc([C@@H](O)CN3CCC(NCc4ccc5c(n4)NC(=O)CS5)CC3)c2c1`, the inhibition is -0.92%.
Still for that read-out and setting: as for `COc1cc(-c2nc(-c3ccccc3)c(-c3ccccc3)[nH]2)ccc1OCCN(C)C`, the figure is 1.69%; as for `CN(C)Cc1ccc2cc(NC(=O)c3ccc(-c4ccc(Cl)cc4)cc3)ccc2n1`, 2.13%.
Consider `O=C(N[C@H](Cc1ccc(Cl)cc1)C(=O)N1CCN(c2ccnc3cc(Cl)ccc23)CC1)[C@H]1Cc2ccccc2CN1`, for which the inhibition turned out to be 0.9%.
Same read-out and setting: as for `Cn1cccc1CCNCc1ccc(-c2cccc(-c3nc4cc(F)ccc4[nH]3)c2)cc1`, the figure is 3.65%.
Take `Cc1cc([N+](=O)[O-])ccc1NC(=O)Nc1cccc(C(F)(F)F)c1`: the inhibition amounted to 5.58%.
For `c1ccc2c(c1)CN(Cc1cc3ccccc3[nH]1)CC1(CCN(Cc3c[nH]c4cnccc34)CC1)O2`, the inhibition was found to be 1.1%.
As to `Cc1ccc(C)c(CC(=O)N2CCC(n3c(C)nc4ccc(F)cc43)CC2)c1`, the inhibition was found to be 4.03%.
Still for that read-out and setting: then `COc1ccc2c(=NN=Cc3cccnc3)cc(C)[nH]c2c1`, with 1.93%; and `Cc1ccc(C(=O)Nc2ccc(C)c(OC3CCN(Cc4ccco4)C3)c2)cc1` (stereo not given), with 0.19%.
The same measure, in the same setting: then `COC(=O)c1ccc(Nc2nccc(Nc3ccc(Oc4ccccc4)cc3)n2)cc1`, with 5.22%.
As to `O=C(Nc1c(F)cccc1F)c1cccc(-c2nn3ccccc3c2-c2ccnc(Nc3cccc(-c4cnco4)c3)n2)c1`, the inhibition is 12.2%.
In the case of `CCN(CC)CCCn1c(N)c(-c2nc3ccccc3[nH]2)c2nc(C#N)c(C#N)nc21`, the inhibition stood at 7.13%.
Same read-out and setting: as for `COc1ccc(-c2ccccc2CNc2nc(NCCc3ccc(O)cc3)nc(N3CCNCC3)n2)cc1`, the figure is -2.91%; as for `CS(=O)(=O)CCCNCc1ccc(-c2cc3c(Nc4ccc(OCc5ccccc5)cc4)ncnc3cn2)o1`, 2.89%.
Same read-out and setting: then `CC(C)N1CCC(NC(=O)N2CCCN(c3ncnc4cc(-c5ccc(Cl)cc5)sc34)CC2)CC1`, with -0.49%; and `O=C(NCC1CCC(C(=O)NC2CCCc3ccccc32)CC1)c1ccc(O)c(-c2ccc(Cl)c(Cl)c2)c1` (stereo not given), with 3.42%.
For the molecule `O=S(=O)(Nc1cccc(CCN2CCC(N3CCCCC3)CC2)c1)c1ccccc1C(F)(F)F`, the inhibition came out at 1.15%.
Still for that read-out and setting: then `Nc1ncc(-c2ccc(NC(=O)Nc3cc(C(F)(F)F)ccc3F)cc2)c(N)n1`, with -0.9%.

A further experiment concerns the target Hexose transporter 1 (Plasmodium falciparum) (UniProt O97467). Put plainly: ST_JUDE_LEISH: Cytotoxicity at 2uM final concentration against transgenic Leishmania Mexicana promastigotes LmPfHT that are glucose transport deficient and complemented with the Plasmodium falciparum hexose transporter. Activity is measured by DNA content using SYBR green in vitro. It counts as functional.
As for `CCCCCCCN1CC[C@@H](CCCc2ccnc3ccc(OCC4CCCNC4)cc23)[C@@H](CC)C1` (stereo not given in full), the inhibition is 3.17%.
On the same count and under the same terms, as for `CC(C)N1CCN(c2ccc(OCCCN3CCN(c4cccc(Cl)c4Cl)CC3)c(C(F)(F)F)c2)CC1`, the figure is 1.13%; as for `O=C(CCc1ccccc1)N[C@H](Cc1c[nH]c2ccccc12)C(=O)N1CCC(NCc2ccc3c(c2)Cc2ccccc2-3)CC1`, 7.43%.
As to `COc1cc2c(cc1C(F)(F)F)N(C(=O)Nc1ccc(Br)cn1)CC2`, the inhibition was 0.68%.
Same read-out and setting: then `CCOC(=O)c1cc(C(=O)NCCCCN2CCC(c3cn(C)c4ccccc34)CC2)ccc1-c1ccc(C(F)(F)F)cc1`, with 2.2%; and `CCn1c(SC)nnc1C1CCCN(CC(=O)Nc2nc3ccc(OC)cc3s2)C1` (stereo not given), with 3.27%; and `CCC(=C(CC)c1ccc(O)c(CNC2CCCCC2)c1)c1ccc(O)c(CNC2CCCCC2)c1`, with 8.98%.
The same measure, in the same setting: then `O=c1cc(NCCCNCc2cc(Br)cs2)[nH]c2ccccc12`, with 2.8%; and `O=C(N[C@H]1CCN(Cc2ccc(OC3CCN(Cc4ccccc4)CC3)c(Br)c2)C1)c1ccc(Cl)c(Cl)c1`, with 2.97%; and `CC1CC(C)CN(CCCNc2ccc(C(=O)Nc3ccc(C(F)(F)F)cc3)cc2[N+](=O)[O-])C1` (stereo not given), with 0.64%.
`CC(C)(C)c1cc([N+](=O)[O-])cc(C(=O)Nc2ccccc2C(F)(F)F)c1O`: the inhibition was -0.82%.
Consider `CCN1CCN(CCCCNc2c3ccccc3nc3ccccc23)CC1`, for which the inhibition was determined as 8.76%.
`O=C(NCC1CC1)C1CCN(C(c2ccccc2)c2cc(F)cc(F)c2)CC1` (stereo not given): the inhibition came out at 3.92%.
Consider `O=C(Nc1ccc(-c2ccccc2)cc1)Nc1cccc(OCCN2CCCC2)c1`, for which the inhibition was found to be 4.18%.
Same read-out and setting: as for `CCC(C(C)C)n1ccc2c3c(N)nc(N)nc3ccc21` (stereo not given), the figure is 84.6%; as for `CN(C)CCOc1cc(NC(=O)Nc2cccc([N+](=O)[O-])c2)ccc1I`, 14.6%; as for `COc1ccc(C2C(C(=O)OC3CCCC3)=C(C)NC3=C2C(=O)CCC3)cc1Br` (stereo not given), -0.27%.
Same read-out and setting: then `NC1CCN(Cc2cccc(-c3ccc(-c4nc5ccccc5[nH]4)s3)c2)C1` (stereo not given), with 2.41%.
Same read-out and setting: then `Cc1ccc(-c2nc3cc(C(=O)NC4CCN(Cc5ccccc5)CC4)ccc3[nH]2)cc1`, with 2.07%.
On to `O=C(COC(=O)c1cccc(S(=O)(=O)N2CCc3ccccc32)c1)NNC(=O)c1cccs1`, for which the inhibition came out at 4.13%.
Consider `COc1ccc(-c2ccc3c(-c4ccc(F)cc4)cnc(N)c3c2)cn1`, for which the inhibition is -1.33%.
Consider `COc1cc(F)c2nccc([C@@H](O)CN3CCC(NCc4ccc5c(n4)NC(=O)CS5)CC3)c2c1`, for which the inhibition was -1.04%.
The same measure, in the same setting: as for `COc1cc(-c2nc(-c3ccccc3)c(-c3ccccc3)[nH]2)ccc1OCCN(C)C`, the figure is 1.4%; as for `CN(C)Cc1ccc2cc(NC(=O)c3ccc(-c4ccc(Cl)cc4)cc3)ccc2n1`, 1.6%; as for `O=C(N[C@H](Cc1ccc(Cl)cc1)C(=O)N1CCN(c2ccnc3cc(Cl)ccc23)CC1)[C@H]1Cc2ccccc2CN1`, -0.43%.
Take `Cn1cccc1CCNCc1ccc(-c2cccc(-c3nc4cc(F)ccc4[nH]3)c2)cc1`: the inhibition amounted to 3.24%.
Same read-out and setting: then `Cc1cc([N+](=O)[O-])ccc1NC(=O)Nc1cccc(C(F)(F)F)c1`, with 3.9%; and `c1ccc2c(c1)CN(Cc1cc3ccccc3[nH]1)CC1(CCN(Cc3c[nH]c4cnccc34)CC1)O2`, with -0.02%; and `Cc1ccc(C)c(CC(=O)N2CCC(n3c(C)nc4ccc(F)cc43)CC2)c1`, with 3.03%.
For `COc1ccc2c(=NN=Cc3cccnc3)cc(C)[nH]c2c1`, the inhibition worked out at 0.44%.
On the same count and under the same terms, as for `Cc1ccc(C(=O)Nc2ccc(C)c(OC3CCN(Cc4ccco4)C3)c2)cc1` (stereo not given), the figure is 1.86%.
Same read-out and setting: then `COC(=O)c1ccc(Nc2nccc(Nc3ccc(Oc4ccccc4)cc3)n2)cc1`, with 9.95%; and `O=C(Nc1c(F)cccc1F)c1cccc(-c2nn3ccccc3c2-c2ccnc(Nc3cccc(-c4cnco4)c3)n2)c1`, with 4.66%.
Still for that read-out and setting: as for `CCN(CC)CCCn1c(N)c(-c2nc3ccccc3[nH]2)c2nc(C#N)c(C#N)nc21`, the figure is 6.56%.
Take `COc1ccc(-c2ccccc2CNc2nc(NCCc3ccc(O)cc3)nc(N3CCNCC3)n2)cc1`: the inhibition was -0.55%.
Still for that read-out and setting: as for `CS(=O)(=O)CCCNCc1ccc(-c2cc3c(Nc4ccc(OCc5ccccc5)cc4)ncnc3cn2)o1`, the figure is 2.8%; as for `CC(C)N1CCC(NC(=O)N2CCCN(c3ncnc4cc(-c5ccc(Cl)cc5)sc34)CC2)CC1`, 0.6%.
Consider `O=C(NCC1CCC(C(=O)NC2CCCc3ccccc32)CC1)c1ccc(O)c(-c2ccc(Cl)c(Cl)c2)c1` (stereo not given), for which the inhibition stood at 2.81%.
The same measure, in the same setting: as for `O=S(=O)(Nc1cccc(CCN2CCC(N3CCCCC3)CC2)c1)c1ccccc1C(F)(F)F`, the figure is 0.31%.
On the same count and under the same terms, as for `Nc1ncc(-c2ccc(NC(=O)Nc3cc(C(F)(F)F)ccc3F)cc2)c(N)n1`, the figure is 0.23%.

For the origin of these results see ChEMBL document CHEMBL3433997, “St. Jude Leishmania screening dataset” (2016).
